Some test systems named below: NCI-H23 lung; NCI-H226 lung; NCI-H322M lung; HOP-62 NSCLC; NCI-H460 lung; HOP-92 NSCLC; NCI-H522 lung; A549/ATCC NSCLC; 786-0 renal; COLO 205 colon; DU-145 prostate; K-562 leukemia; MALME-3M melanoma; MDA-MB-231 breast; RXF 393 renal; SF-268 CNS; SF-295 CNS; SF-539 CNS; UACC-257 melanoma; M14 melanoma.
Common to all, as to experiment: NCI-60 one-dose screen, 48 h (100 = growth as untreated, 0 = no growth, -100 = all killed)
Settings in all cases: 10 µM unless noted

Data on 8 molecules can be found in PubChem BioAssay (NCI).

Each structure is given as a SMILES string. Compounds without any hit were thinned out: in the full panel of roughly 83,000, 20% have a hit.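 48-hour exposure, single concentration, 96-well plates; percent growth endpoint where 0 means no net growth. Active: below 10.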 Unmarked numbers belong to inactive results. Calls of active or inactive are those of the source.

Consider `COc1ccc(-n2c(/C=C/c3ccc(O)c(OC)c3)cc(/C=C/c3ccc(O)c(OC)c3)nc2=O)cc1`, for which the growth in the assay with NCI-H23 lung was 42.5%; in the assay with NCI-H226 lung it was 70.7%; in the assay on NCI-H322M lung, 83.6%; in the assay with HOP-62 NSCLC, 63.4%; in the assay with NCI-H460 lung, 78%; in the assay on HOP-92 NSCLC it was 79.8%. In addition, the growth was 29.3% with NCI-H522 lung; 79.1% in the assay with A549/ATCC NSCLC; 82.8% in the assay with 786-0 renal; 56.8% with COLO 205 colon; 68.9% in the assay with DU-145 prostate; 11.8% in the assay with K-562 leukemia. Further, the growth was 85% in the assay on MALME-3M melanoma; 43.8% in the assay on MDA-MB-231 breast; 45.4% in the assay with RXF 393 renal; 41.4% in the assay with SF-268 CNS; 82.3% with SF-295 CNS; 39% with SF-539 CNS. Further, the growth is 82.2% in the assay with UACC-257 melanoma and 40.4% in the assay on M14 melanoma.
For `COc1cc2nc(Cl)nc(Nc3cccc(C(=O)/C=C/c4ccc(F)cc4)c3)c2cc1OC`, the growth was 76% in the assay on NCI-H23 lung; 73.2% in the assay with NCI-H226 lung; 86.5% with NCI-H322M lung; 85.9% in the assay on HOP-62 NSCLC; 95.4% with NCI-H460 lung; 75.3% with HOP-92 NSCLC. Moreover, the growth with NCI-H522 lung is 73.4%; in the assay on A549/ATCC NSCLC, 70.2%; in the assay with 786-0 renal, 57.7%; in the assay on COLO 205 colon, 89.5%; in the assay on DU-145 prostate, 85.7%; in the assay on K-562 leukemia, 7.78% (active). The growth in the assay with MALME-3M melanoma was 81.2%; in the assay on MDA-MB-231 breast it was 62.4%; in the assay with RXF 393 renal it was 69.4%; with SF-268 CNS, 89.6%; in the assay with SF-295 CNS, 74.1%; in the assay on SF-539 CNS, 25.8%. The growth in the assay on UACC-257 melanoma was 102%; in the assay with M14 melanoma, 62%.
Regarding `CCCCC(=O)OC1CCCCC1C` (stereo not given), the growth in the assay with NCI-H23 lung was 97.3%; in the assay on NCI-H226 lung, 79.1%; with NCI-H322M lung, 111%; in the assay with HOP-62 NSCLC, 98.9%; in the assay with NCI-H460 lung it was 104%; with HOP-92 NSCLC, 77.6%. Also, the growth was 83% with NCI-H522 lung; 72.3% with A549/ATCC NSCLC; 92.4% with 786-0 renal; 100% with COLO 205 colon; 105% with DU-145 prostate; 98.8% in the assay with K-562 leukemia. Moreover, the growth is 94.6% with MALME-3M melanoma; 106% in the assay on MDA-MB-231 breast; 93.4% in the assay with RXF 393 renal; 98.7% in the assay on SF-268 CNS; 97% with SF-295 CNS; 103% in the assay on SF-539 CNS. Further, the growth with UACC-257 melanoma was 78.5%; in the assay on M14 melanoma it was 95.4%.
Turning to `CN1CCN(c2ccc3nc(-c4[nH]ncc4Nc4ncnc5[nH]ccc45)[nH]c3c2)CC1`, the growth was -1.38% (active) in the assay on NCI-H23 lung; -10.2% (active) in the assay with NCI-H226 lung; 1.88% (active) with NCI-H322M lung; -0.445% (active) with HOP-62 NSCLC; 21% in the assay with NCI-H460 lung; 26.9% with HOP-92 NSCLC. Besides, the growth in the assay with NCI-H522 lung was -4.39% (active); in the assay with A549/ATCC NSCLC, 24%; in the assay on 786-0 renal, 2.96% (active); in the assay with COLO 205 colon, -59.8% (active); in the assay with DU-145 prostate, 7.18% (active); with K-562 leukemia, 7.3% (active). The growth in the assay on MALME-3M melanoma is -16.6% (active); in the assay with MDA-MB-231 breast, -13% (active); in the assay on RXF 393 renal, -71.7% (active); in the assay with SF-268 CNS, -9.53% (active); in the assay on SF-295 CNS, -1.58% (active); in the assay on SF-539 CNS, -43.6% (active). Further, the growth in the assay on UACC-257 melanoma is 11.7%; with M14 melanoma it was 3.42% (active).
Take `COc1cc(-c2cc3ncccc3c3[nH]c(=O)c4cccnc4c23)cc(OC)c1OC`: the growth in the assay with NCI-H23 lung was 44.5%; in the assay on NCI-H226 lung it was 28.3%; in the assay with NCI-H322M lung it was 52.6%; in the assay on HOP-62 NSCLC it was 30.3%; with NCI-H460 lung, 8.58% (active); in the assay with HOP-92 NSCLC it was 30.6%. In addition, the growth in the assay with NCI-H522 lung was 34.3%; with A549/ATCC NSCLC, 23.8%; with 786-0 renal it was 24.7%; in the assay with COLO 205 colon, -18.6% (active); with DU-145 prostate it was 14.1%; with K-562 leukemia, 10.5%. The growth is 55.4% with MALME-3M melanoma; 36.7% in the assay on MDA-MB-231 breast; -3.08% (active) in the assay on RXF 393 renal; 51.2% with SF-268 CNS; 12.6% in the assay with SF-295 CNS; 5.37% (active) in the assay with SF-539 CNS. Moreover, the growth is 51.5% in the assay on UACC-257 melanoma and 12.8% in the assay with M14 melanoma.
In the case of `O=C1NC(c2ccc(Cl)c(Cl)c2)=C/C1=C\c1ccccc1`, the growth was 84.8% with NCI-H23 lung; 57.7% in the assay with NCI-H226 lung; 79% with NCI-H322M lung; 69.1% in the assay on HOP-62 NSCLC; 18.6% in the assay with NCI-H460 lung; 72.1% in the assay with HOP-92 NSCLC. The growth was 79% in the assay with NCI-H522 lung; 55.1% in the assay on A549/ATCC NSCLC; 9.12% (active) in the assay with 786-0 renal; 65.2% in the assay with COLO 205 colon; 95.9% in the assay with DU-145 prostate; 72.6% in the assay with K-562 leukemia. The growth was 63.3% in the assay on MALME-3M melanoma; 69.9% in the assay on MDA-MB-231 breast; 65.2% in the assay with RXF 393 renal; 92.3% with SF-268 CNS; 52.2% in the assay with SF-295 CNS; 84.7% with SF-539 CNS. For the same molecule, the growth in the assay on UACC-257 melanoma is 98.2%; with M14 melanoma, 90.9%.
Regarding `COc1ccc(-c2nc(SCC(=O)Nc3ccc(C(C)=O)cc3)[nH]c(=O)c2C#N)cc1`, the growth in the assay with NCI-H23 lung was 97.2%; in the assay with NCI-H226 lung, 91%; in the assay on NCI-H322M lung it was 101%; in the assay with HOP-62 NSCLC, 101%; with NCI-H460 lung it was 111%; in the assay with HOP-92 NSCLC, 98.3%. The growth with NCI-H522 lung is 67.9%; with A549/ATCC NSCLC it was 85.3%; in the assay on 786-0 renal, 94.7%; with COLO 205 colon it was 115%; in the assay with DU-145 prostate it was 106%; with K-562 leukemia, 98.8%. For the same molecule, the growth with MALME-3M melanoma is 103%; in the assay on MDA-MB-231 breast, 95.2%; in the assay on RXF 393 renal, 108%; with SF-268 CNS it was 101%; with SF-295 CNS, 95.1%; in the assay with SF-539 CNS, 97.6%. The results for the growth with UACC-257 melanoma and with M14 melanoma were 84.7% and 87.6%, respectively.
Turning to `Nc1c2c(nc3ccc(Br)cc13)CC(c1ccccc1)CC2=O` (stereo not given), the growth with NCI-H23 lung is 37.7%; with NCI-H226 lung, 71.2%; in the assay on NCI-H322M lung, 49.1%; in the assay with HOP-62 NSCLC, 48.9%; with NCI-H460 lung it was 17.1%; with HOP-92 NSCLC, 77.9%. Besides, the growth in the assay on NCI-H522 lung is 35.6%; with A549/ATCC NSCLC it was 48.5%; in the assay with 786-0 renal, 49.6%; with COLO 205 colon, 18.6%; in the assay on DU-145 prostate, 24.2%; in the assay on K-562 leukemia it was 13.4%. In addition, the growth in the assay on MALME-3M melanoma was 51.9%; with MDA-MB-231 breast, 59.6%; in the assay with RXF 393 renal it was 21.8%; with SF-268 CNS it was 73.3%; in the assay on SF-295 CNS, 9.76% (active); in the assay with SF-539 CNS, 20%. For the same molecule, the figures for the growth in the assay on UACC-257 melanoma and in the assay with M14 melanoma were 86.3% and 17.8%, respectively.
